# Screens from PubChem.
# An excerpt weighted towards active compounds, which were near 18% of everything screened.
# TDP1 cell CPT: growth inhibition of DT40 Tdp1-/-;hTDP1 cells with camptothecin (screen for TDP1 inhibitors) | 420,000 tested, 12% active | chicken DT40 Tdp1-/-;hTDP1 cells + 20 nM CPT, ATP luminescence, 48 h | Potency, µM (doses to about 46.2 µM), without a hit: at the highest dose activity change, negative = growth inhibition, actives largely listed as inhibitors; further: nearly all actives have a fitted effect of over 55% in size
#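 Cell growth measured by CellTiter-Glo luminescence after a minimum 48 h, 37 C compound exposure with 20 nM CPT in Tdp1-knockout DT40 cells stably expressing hTDP1, seeded 400/well; qHTS titration format.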
# KAT2A inh: GCN5L2 (KAT2A) acetyltransferase inhibition. GCN5L2 HAT assay, ThioGlo1 CoA-SH fluorescence. Potency, µM (top dose mostly 58.9 µM), inactives show at the top dose activity change, negative = inhibition, actives largely listed as inhibitors. 390,000 tested, 0.21% active
#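 Preincubate 20nM GCN5L2 with compound 15 min, RT → add 50uM ThioGlo1 + 75uM H3(1-25) + 70uM acetyl-CoA → read fluorescence 0 and 20 min. Primary qHTS; fluorescent artifacts likely.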
# TDP1 inh: blocks human tyrosyl-DNA phosphodiesterase 1 | 350,000 tested, 0.28% active | Potency, µM (top dose mostly 130 µM), inactives show at the top dose activity change, negative = inhibition, actives largely listed as inhibitors | recombinant TDP1, AlphaScreen DNA substrate cleavage; further: nearly all actives have a fitted effect of over 40% in size
# Target sequence (Q9NUW8 whole entry, looked up): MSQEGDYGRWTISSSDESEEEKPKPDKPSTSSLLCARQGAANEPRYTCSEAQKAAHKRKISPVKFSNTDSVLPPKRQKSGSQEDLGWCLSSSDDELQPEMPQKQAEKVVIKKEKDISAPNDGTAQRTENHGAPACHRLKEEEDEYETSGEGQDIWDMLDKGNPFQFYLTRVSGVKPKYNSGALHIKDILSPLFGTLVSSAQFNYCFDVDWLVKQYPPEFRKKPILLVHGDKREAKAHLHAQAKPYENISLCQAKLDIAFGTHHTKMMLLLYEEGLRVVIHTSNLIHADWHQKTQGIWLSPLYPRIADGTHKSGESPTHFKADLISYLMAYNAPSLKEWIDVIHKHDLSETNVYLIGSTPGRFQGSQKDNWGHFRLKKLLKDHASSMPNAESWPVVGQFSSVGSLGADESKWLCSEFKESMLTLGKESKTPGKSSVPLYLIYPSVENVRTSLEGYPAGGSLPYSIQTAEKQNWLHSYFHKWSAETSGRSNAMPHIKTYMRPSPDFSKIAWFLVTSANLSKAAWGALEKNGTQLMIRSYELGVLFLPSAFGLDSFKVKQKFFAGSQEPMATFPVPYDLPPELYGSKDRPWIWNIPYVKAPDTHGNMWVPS
#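 Recombinant human Tdp1 (E. coli-expressed, 1 nM final) preincubated with compounds 15 min at room temperature, then 5'-biotin/3'-phosphotyrosine-FITC DNA substrate (15 nM final) added for 5 min. AlphaScreen beads (10 ug/ml final) added 10 min; cleavage lowers signal.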
# PLK1 PBD block: blocks phosphopeptide binding to human PLK1 polo-box domain; Plk1 PBD binding of FITC phosphopeptide, fluorescence polarization; Potency, µM, inactives show max response, negative = inhibition, actives largely listed as inhibitors; 360,000 tested, 2.8% active; AID 720504; further: series mostly up to about 57 µM; nearly all actives have a fitted effect of over 65% in size
# VDR inh: inhibitors of human vitamin D receptor; 400,000 tested, 0.93% active; AID 504847; VDR-SRC2-3 peptide fluorescence polarization, 2 h; Potency, µM, for inactives: max response, negative = inhibition, hits mostly inhibitors; P11473
#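 The screen uses fluorescence polarization to detect compounds that interfere with recruitment of the SRC2-3 coactivator peptide to VDR; plates are read after 2 h at room temperature.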
# DT40 TDP1 no CPT: qHTS for Inhibitors of human tyrosyl-DNA phosphodiesterase 1 (TDP1): qHTS in cells in absence of CPT; DT40 Tdp1-/- hTDP1 cells, no CPT, ATP luminescence, 48 h; Potency, µM (titrated, usually from 46.2 µM), for the others: at the top dose activity change, negative = growth inhibition, hits mostly inhibitors; 420,000 tested, 15% active; AID 686978, 2013; further: nearly all actives have a fitted effect of over 55% in size
#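 Compound effects on proliferation are scored in DT40 Tdp1-/-;hTDP1 cells in the absence of CPT. ATP levels (CellTiter-Glo luminescence) are recorded after a ≥48 hr, 37 °C incubation.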
# Starred values were filed as active, the others as inactive; ? = inconclusive; · = not tested or not shown; [ ] = another dose, or the depositor's remark. The call rests on the fitted dose curve; in most records, active means well fitted curve in the direction sought with a large enough effect; inconclusive means small, poorly fitted or top-dose-only effect, or another doubt; inactive means no such curve, though single readings can be large; an effect the other way counts as inactive or inconclusive. On the % scale 0 is the no-effect control and ±100 the full control effect; potency means the concentration at half of the fitted maximal effect.
SMILES,TDP1 cell CPT,KAT2A inh,TDP1 inh,PLK1 PBD block,VDR inh,DT40 TDP1 no CPT
C=CCOc1ccc(C2/C(=C(\O)c3ccc4c(c3)OCCO4)C(=O)C(=O)N2CCCN2CCOCC2)cc1 (stereo not given),-23.3%,-7.7%,6.8%,?,-6.7%,26.7%
O=C(Nc1ccc2c(c1)N(C1CCCC1)C(=O)c1ccccc1S2)c1cccc(F)c1,?,-7.9%,4.4%,·,10.6%,18.4µM*
CCCCn1c(NCc2ccc(N(C)C)cc2)nc2ccccc21,25.9µM*,-4.1%,2.4%,-8.2%,3.9%,25.9µM*
Cc1ccc(-c2nn(-c3ccccc3)cc2C(=O)Nc2cccc(S(=O)(=O)NC3=NCCC3)c2)cc1,2.5%,·,·,-18.3%,·,0.206µM*
COc1ccccc1CCNC(=O)CSc1nc(=O)[nH]c2c1CCC2,7.7%,-6.9%,·,-5.7%,-1.3%,-7.9%
COc1cc2c(NC3CCN(C)CC3)nc(N3CCCN(C)CC3)nc2cc1OCCCCC(N)=O,8.2%,·,·,·,·,-12.3%
O=c1cc(CN2CCN(Cc3ccccc3)CC2)c2cc3c(cc2o1)CCC3,?,-24.0%,·,3.4%,-9.0%,18.4µM*
O=C(c1sc2ccccc2c1Cl)N1CCN(c2ccccn2)CC1,-1.0%,-7.3%,2.3%,-1.1%,7.1%,1.1%
CCOc1ccc(Nc2nc3cc(S(=O)(=O)CC)ccc3o2)cc1,-2.8%,?,5.5%,?,16.6%,?
Cc1c(CN(C)C(=O)c2nn(C)cc2[N+](=O)[O-])cnn1C,-7.8%,-1.7%,-7.9%,-5.2%,-15.4%,-25.0%
CCC(C)c1ccccc1OCCOCCN1CCCC1 (stereo not given),?,0.1%,-2.6%,-2.9%,-4.0%,?
CN(C)CCCN(Cc1ccccc1)C(=S)Nc1ccc(SC(F)F)cc1,18.4µM*,6.9%,2.7%,-13.4%,-10.4%,23.1µM*
O=C(c1cc2ccccc2oc1=O)N(Cc1cccs1)Cc1cccs1,?,-4.9%,-5.0%,15µM*,?,23.1µM*
CN(CC(=O)Nc1ccccc1C(F)(F)F)C(=O)CSc1nnc(-c2ccncc2)n1C,1.8%,-3.4%,1.2%,1.4%,-19.6%,0.5%
On1onc2c3cc(-c4ccccc4)nc3ccc21,2.91µM*,-5.3%,6.8%,2.1%,0.8%,5.17µM*
O=C(c1ccccc1O)N(Cc1ccccc1)Cc1ccccc1,·,·,0.9%,·,·,·
FC(F)(F)C(Oc1nc(Nc2ccc(Cl)cc2)nc(N2CCOCC2)n1)C(F)(F)F,?,-3.1%,0.0%,-16.3%,23.1%,20.6µM*
Cc1cc(NC(=O)C(C)C)ncc1NC(=O)c1ccccn1,?,3.4%,0.0%,26.7µM*,-17.0%,2.0%
CC(=O)c1cccc(NC(=O)Cn2cnc(S(=O)(=O)N3CCC(C)CC3)c2)c1,-5.8%,0.2%,-2.2%,-1.8%,-2.8%,-19.1%
O=C(Nc1ccc(Br)cc1Cl)c1cnn2c1NC(=C1CC1)C=C2C(F)F,-4.8%,·,·,·,·,-5.6%
Cc1ccc(CNC(=O)c2c[nH]n3c(=O)c(Cc4ccc(F)cc4Cl)c(C)nc23)cc1,?,35.5µM*,12.7%,·,-7.7%,?
COc1ccccc1NC(=S)NN=C(C)c1ccccn1,0.013µM*,·,·,-9.8%,?,0.146µM*
CC(C)c1ccc(OC(=O)c2cccc(S(=O)(=O)N3CCN(C)CC3)c2)cc1,?,-19.3%,6.8%,-12.1%,-3.0%,18.4µM*
COc1ccc(C(=O)NC(=S)Nc2ccccc2N2CCOCC2)cc1[N+](=O)[O-],16.4µM*,-7.0%,5.6%,-10.5%,-6.6%,16.4µM*
COc1ccc(-c2ccc(C(=O)N(C)Cc3csc(C)n3)c(N3CCC(N4CCc5ccccc5C4)CC3)n2)cc1,7.6%[9.04 µM],·,·,·,·,-21.5%
SMILES,TDP1 cell CPT,KAT2A inh,TDP1 inh,PLK1 PBD block,VDR inh,DT40 TDP1 no CPT
O=C(CCc1ccncc1)NC1CCCc2c1cnn2-c1ccc(F)cc1F (stereo not given),?,1.3%,3.6%,0.6%,-6.3%,?
O=C(NCCCc1ccccc1)C1CCN(C(=O)N2CCOc3ccc(Cl)cc32)CC1,16.4µM*,-14.2%,-1.3%,·,-6.6%,14.6µM*
CCCCCCCNC(=O)C1(CC2CC(c3ccc(Cl)cc3)=NO2)CCN(C(=O)C2CCCC2)CC1 (stereo not given),?,-2.7%,·,-4.6%,6.1%,?
Cc1cnc(C(=O)N2CCN(S(=O)(=O)c3cc(C(F)(F)F)cc(C(F)(F)F)c3)CC2)cn1,-25.1%,·,·,0.5%,1.1%,?
COc1ccccc1OCc1cc(C(=O)N2CC3C[C@@H]4CC2C[C@H](C3)C4)no1,11.6µM*,-2.6%,3.2%,4.5%,-5.5%,13µM*
Cn1c(=O)n(C)c2cc(NC(=O)CSc3ccccc3)ccc21,-21.3%,2.9%,2.1%,?,-4.3%,-9.2%
COc1ccccc1CCn1cnc(-c2ccc(OC)c(OC)c2)c1C(C)C,8.2µM*,·,·,-21.2%,·,5.8µM*
CC(c1ccncc1)C(C)c1ccncc1 (stereo not given),-14.2%,0.0%,-4.8%,-12.3%,-16.3%,0.1%
Cc1ccccc1Cn1c2ccccc2c2cnn(CC(=O)NCCc3ccc(Cl)cc3)c(=O)c21,?,0.7%,0.0%,·,17.1%,18.4µM*
Cc1cccc(N2CCN(C(=O)c3ccc(-n4cncn4)c([N+](=O)[O-])c3)CC2)c1C,20.6µM*,-4.2%,7.4%,-5.6%,6.7%,-26.0%
Cc1cccc(C(P(=O)(c2ccccc2)c2ccccc2)P(=O)(c2ccccc2)c2ccccc2)n1,?,0.3%,2.7%,-0.9%,-8.3%,16.4µM*
O=C(Nc1ccc(-c2nc3cc(Cl)ccc3o2)cc1)c1cc(Br)ccc1Cl,?,-4.4%,-3.1%[12.3 µM],·,-15.3%,?
O=C(O)c1cnc(-c2ccccc2)nc1Sc1cccc(Cl)c1,1.2%,-0.1%,2.8%,29.9µM*,-3.8%,-10.4%
COc1ccc2nc(C)cc(SCC(=O)N/N=C/c3ccc(O)c(O)c3)c2c1,?,-3.8%,8.1%,-5.4%,15.6%,29.1µM*
Cc1oc2c(cc(NS(=O)(=O)c3ccc(Cl)cc3)c3ccccc32)c1C(=O)O,?,-7.4%,-8.0%,?,-3.6%,-9.6%
Cc1ccc(-c2nc3ncccn3c2NC2CCCC2)o1,-8.3%,1.8%,2.0%,-6.8%,-16.6%,?
CCCN(CC(=O)Nc1ccccc1C)C(=O)COc1c(C)cccc1C,?,-1.0%,1.4%,-0.2%,2.2%,6.5%
